Reference: PubChem BioAssay (EPA / NIEHS)
Inconclusive results are not listed. Active and inactive are the calls of the source. Rule for the calls: active = hit-call score of the fitted dose curve at least 0.9, where 1 is the maximum; inconclusive = response in the unintended direction; inactive = score below 0.9.

What follows are molecules tested against Tyrosine-protein phosphatase non-receptor type 11 (Homo sapiens) (UniProt Q06124) (assay: NVS_ENZ_hPTPN11: NovaScreen (NVS) Enzymatic Assay for human Protein Tyrosine Phosphatase Non-receptor Type 11 (PTPN11) (AID 2283202)).
Sequence of Tyrosine-protein phosphatase non-receptor type 11 (Homo sapiens) (Q06124 whole entry, looked up): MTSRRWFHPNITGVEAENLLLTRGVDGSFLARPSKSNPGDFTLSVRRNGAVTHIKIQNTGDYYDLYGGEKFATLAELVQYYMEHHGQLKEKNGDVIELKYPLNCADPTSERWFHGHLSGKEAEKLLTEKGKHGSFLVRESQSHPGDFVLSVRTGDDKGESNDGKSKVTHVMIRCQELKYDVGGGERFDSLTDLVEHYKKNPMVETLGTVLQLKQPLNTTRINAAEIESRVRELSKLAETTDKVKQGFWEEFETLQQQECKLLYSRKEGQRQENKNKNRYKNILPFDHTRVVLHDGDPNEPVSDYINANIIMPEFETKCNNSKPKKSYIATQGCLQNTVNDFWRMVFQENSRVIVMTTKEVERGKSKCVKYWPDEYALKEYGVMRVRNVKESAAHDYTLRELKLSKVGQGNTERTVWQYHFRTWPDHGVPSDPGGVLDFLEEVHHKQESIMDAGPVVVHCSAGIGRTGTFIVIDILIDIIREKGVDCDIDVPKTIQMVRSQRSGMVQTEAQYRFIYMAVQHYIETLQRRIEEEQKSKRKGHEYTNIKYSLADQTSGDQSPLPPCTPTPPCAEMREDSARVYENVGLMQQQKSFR
Summary of the method: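 Recombinant human PTPN11 activity on a fluorescent substrate, with substrate/product separated by electrophoretic mobility shift; read 0.5 h after dosing, loss of signal vs DMSO. Duplicate 25 uM screen, then concentration-response up to 50 uM.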
`CCCCCCCCCCCCc1cccc(S(=O)(=O)O)c1` was tested, and the AC50 was 22.5 µM (active). In the case of `N#Cc1cccnc1`, the outcome was “inactive”. For `CC(C)O.CC(C)O.OCCN(CCO)CCO.OCCN(CCO)CCO.[Ti]`, the AC50 was 13.6 µM (active).

The molecules below were run against human Phosphatase and Tensin Homolog (PTEN), PTEN (gene 5728) (UniProt P60484) (assay: NVS_ENZ_hPTEN: NovaScreen (NVS) Enzymatic Assay for human Phosphatase and Tensin Homolog (PTEN) (AID 2283203)).
Sequence of human Phosphatase and Tensin Homolog (PTEN), PTEN (gene 5728) (P60484 whole entry, looked up): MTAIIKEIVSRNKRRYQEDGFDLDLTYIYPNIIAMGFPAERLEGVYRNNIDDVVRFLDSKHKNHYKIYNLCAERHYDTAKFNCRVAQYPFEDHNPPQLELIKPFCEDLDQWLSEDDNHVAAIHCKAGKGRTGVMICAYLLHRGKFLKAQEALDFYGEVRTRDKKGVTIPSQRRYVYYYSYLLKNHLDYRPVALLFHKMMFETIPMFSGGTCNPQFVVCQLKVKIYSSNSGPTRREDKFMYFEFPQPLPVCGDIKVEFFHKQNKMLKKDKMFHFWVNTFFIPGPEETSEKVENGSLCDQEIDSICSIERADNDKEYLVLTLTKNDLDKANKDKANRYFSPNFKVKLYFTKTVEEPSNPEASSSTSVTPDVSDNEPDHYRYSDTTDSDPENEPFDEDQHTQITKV
Summary of the method: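 Cell-free recombinant human PTEN with fluorescent substrate; product separated by electrophoretic mobility shift and read by fluorescence 1 h after dosing. Primary screen in duplicate at 25 uM, actives followed in concentration series versus DMSO.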
With `CCCCCCCCCCCCc1cccc(S(=O)(=O)O)c1` the AC50 was 12.9 µM (active). For `CN(C)C(=S)S`, the outcome was “inactive”. In the case of `N#Cc1cccnc1`, the outcome was “inactive”. With `CC(C)O.CC(C)O.OCCN(CCO)CCO.OCCN(CCO)CCO.[Ti]` the AC50 was 0.493 µM (active).

Each molecule was assayed against Tyrosine-protein phosphatase non-receptor type 12 (Homo sapiens) (UniProt Q05209) (assay: NVS_ENZ_hPTPN12: NovaScreen (NVS) Enzymatic Assay for human Protein Tyrosine Phosphatase Non-receptor Type 12 (PTPN12) (AID 2283204)).
Sequence of Tyrosine-protein phosphatase non-receptor type 12 (Homo sapiens) (Q05209 whole entry, looked up): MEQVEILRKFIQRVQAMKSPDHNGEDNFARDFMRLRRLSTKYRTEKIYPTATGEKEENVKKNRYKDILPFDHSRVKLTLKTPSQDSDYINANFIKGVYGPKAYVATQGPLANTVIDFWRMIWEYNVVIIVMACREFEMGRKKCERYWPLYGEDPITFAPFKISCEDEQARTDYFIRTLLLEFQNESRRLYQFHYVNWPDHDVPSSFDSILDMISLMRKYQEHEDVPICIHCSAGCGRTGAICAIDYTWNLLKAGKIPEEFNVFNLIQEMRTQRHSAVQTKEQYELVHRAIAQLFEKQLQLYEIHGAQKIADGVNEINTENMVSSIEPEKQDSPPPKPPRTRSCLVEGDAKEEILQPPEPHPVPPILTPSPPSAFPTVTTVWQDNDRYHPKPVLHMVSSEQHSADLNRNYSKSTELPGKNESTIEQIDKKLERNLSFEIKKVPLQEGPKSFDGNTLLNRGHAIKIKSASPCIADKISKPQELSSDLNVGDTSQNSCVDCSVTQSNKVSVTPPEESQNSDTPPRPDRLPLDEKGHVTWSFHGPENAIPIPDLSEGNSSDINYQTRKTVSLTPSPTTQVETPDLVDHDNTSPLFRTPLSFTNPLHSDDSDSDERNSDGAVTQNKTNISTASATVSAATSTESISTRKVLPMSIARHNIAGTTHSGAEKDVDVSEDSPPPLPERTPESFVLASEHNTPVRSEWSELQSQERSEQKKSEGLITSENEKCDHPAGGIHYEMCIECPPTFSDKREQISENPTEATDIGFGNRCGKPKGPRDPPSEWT
Summary of the method: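 Single-concentration duplicates (25 uM) preceded singleton concentration-response up to 50 uM for chemicals passing threshold. Cell-free recombinant PTPN12 activity was read 1.33 h after dosing via fluorescence after mobility-shift separation; loss of signal versus DMSO.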
With `CCCCCCCCCCCCc1cccc(S(=O)(=O)O)c1` the AC50 was 12.8 µM (active). `N#Cc1cccnc1` was tested, and the outcome was “inactive”. In the case of `CC(C)O.CC(C)O.OCCN(CCO)CCO.OCCN(CCO)CCO.[Ti]`, the AC50 was 0.00439 µM (active).
